Experimental findings from PubChem BioAssay AID651640 (Broad Institute, 2012) are described below.

SMILES strings stand for the structures. “And” between values parts separate entries of the source, which are not always exact repeats. Equal entries are not always repeated. Hit rate of the full screen: of about 350,000 compounds, about 6,000 (1.7%) were called active. Not shown: some 5% with an inconclusive outcome. Cut-off read from the data, not from the text of the source: active = CPE inhibition above about 20% (passing the limit was not always enough); inconclusive = no clear call, values can overlap the other calls; tested in BHK-21 cells. The full list was thinned out, with actives kept by preference. Some structures have more than one record in an assay (separate samples or runs), and their calls can disagree.

The nature of the test: protection of cells from dengue 2 killing – plate reader, single concentration, primary screen (AID 651640).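 Note: 0% = median of neutral control wells and 100% = median of positive control wells.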 To be noted: DENV2-infected cells, cytopathic effect rescue, at 9.99 µM, stronger effect = higher value. (In general: Protection from cytopathic effect is a common read-out in antiviral testing.)
In the case of `CCNC(=O)[C@@H]1[C@@H](CO)[C@@H]2Cn3c(ccc(C4=CCCCC4)c3=O)[C@@H]2N1Cc1ccccc1F`, the CPE inhibition was 2.99% (inactive). The same measure for `O=C(NC[C@@H]1[C@@H](c2ccccc2)[C@H](CO)N1C(=O)Cc1cccnc1)C1CC1`: -4.58% (inactive); for `CC(C)NC(=O)N1[C@@H]2c3ccc(-c4ccc(F)cc4)c(=O)n3C[C@@H]2[C@@H](CO)[C@@H]1C(=O)N1CCOCC1`: 69.3% (active). Take `Cc1ccc(-n2c(SCC(=O)N3CCC(C(=O)O)CC3)nc3ccccc3c2=O)cc1C`: the CPE inhibition was 31.6% (active). The same measure for `C[C@H](CO)N1C[C@H](C)[C@@H](CN(C)C(=O)c2cnccn2)Oc2ncc(Br)cc2C1=O`: 17.4% (inactive) and 62.5% (active); for `C/C=C/c1ccc([C@@H]2[C@@H](CO)N(C(C)=O)[C@H]2CN(C)C(=O)CN(C)C)cc1`: 8.38% (inactive); for `Cc1cc(C(=O)O)ccc1[N+](=O)[O-]`: -17.9% (inactive). The same measure for `Fc1ccc(-c2csc(-c3ccc(C4SCCS4)cc3)n2)cc1F`: 38.4% (active); for `C[C@@H]1CN([C@H](C)CO)C(=O)c2cc(C#Cc3ccccn3)cnc2O[C@H]1CN(C)CC1CCOCC1`: -1.46% (inactive); for `CCC(=O)N1CCCCN2[C@H](C1)[C@@H](c1ccc(/C=C/c3ccccc3)cc1)[C@@H]2CO`: -4.84% (inactive). `COC(=O)[C@@]1(CCS(=O)(=O)c2ccccc2)N=C(c2ccc(OCCCO)cc2)O[C@H]1c1ccccc1N=[N+]=[N-]`: the CPE inhibition was -1.34% (inactive). In the case of `O=C(NCc1ccccc1)c1ccc(S(=O)(=O)Nc2cccc(C(F)(F)F)c2)cc1`, the CPE inhibition is 2.44% (inactive). Regarding `CN1c2ccc(-c3ccc(C#N)cc3)cc2[C@@H]2[C@@H](CCN2C(=O)C2CCCCC2)[C@H]1CO`, the CPE inhibition is -20.7% (inactive). As to `Cn1cnc(S(=O)(=O)N2C[C@@H]3N[C@H](C2)C3c2ccc(/C=C/c3ccccc3)cc2)c1` (stereo not given in full), the CPE inhibition was 1.24% (inactive) and -2.99% (inactive). With `O=C(C[C@@H]1C[C@H]2c3cc(NC(=O)NC4CCCCC4)ccc3O[C@H]2[C@H](CO)O1)NCc1ccncc1`, the CPE inhibition was -3.13% (inactive).

`COc1ccc(NC(=O)C2(C)Cc3c(-c4cccc(NC(C)=O)c4)ccnc3O2)cc1` (stereo not given): the CPE inhibition is -2.95% (inactive). With `Cc1ccc(CN2CC(N3CCC(Cc4ccccc4)CC3)CS2(=O)=O)cc1` (stereo not given), the CPE inhibition is -8.76% (inactive). Regarding `CCCN1C[C@@H](C)[C@@H](OC)CN(C)C(=O)c2ccc(NC(=O)CC(F)(F)F)cc2OC[C@H]1C`, the CPE inhibition was 1.09% (inactive). Regarding `CCN1[C@@H]2c3ccc(C4=CCCC4)c(=O)n3C[C@@H]2[C@@H](CO)[C@@H]1C(=O)NCc1ccccn1`, the CPE inhibition is -1.73% (inactive). Regarding `COc1cccc(S(=O)(=O)N[C@H]2CC[C@H](CC(=O)NC3CCC3)O[C@H]2CO)c1`, the CPE inhibition was -5.34% (inactive). The same measure for `CCc1ccc2c(c1)NC(=O)C2(C)Cc1ccc(OC(F)(F)F)cc1` (stereo not given): 48.3% (active); for `C[C@@H]1CN([C@@H](C)CO)C(=O)c2cc(/C=C/c3ccccc3)cnc2O[C@H]1CN(C)C(=O)Nc1ccc(C(F)(F)F)cc1`: 22.8% (active); for `Clc1ccc(-c2csc(-c3ccncc3)n2)cc1`: 2.38% (inactive). `CCCC(=O)N1CC2(C1)CN(C(=O)COC)[C@@H](CO)c1c2c2ccc(OC)cc2n1C`: the CPE inhibition is 10.6% (inactive). For the molecule `CCOC(=O)C(Cc1ccccc1)NC(=O)CCC(=O)c1ccc(OC)cc1` (stereo not given), the CPE inhibition was -0.51% (inactive). Consider `CN(C)CC(=O)N[C@@H]1CC[C@H](CC(=O)O)O[C@H]1CO`, for which the CPE inhibition was 8.44% (inactive). In the case of `COc1cc2c(cc1OC)C(c1cccc([N+](=O)[O-])c1)=NCC2` it was 3% (inactive); in that of `CCCNC(=O)[C@H]1[C@H](CO)[C@H]2Cn3c(cccc3=O)[C@H]2N1Cc1ccccc1Cl`, 140% (active); in that of `CN(Cc1ccccc1F)C[C@H]1[C@@H](c2ccccc2)[C@@H](CO)N1S(C)(=O)=O`, -1.35% (inactive). For the molecule `C[C@H]1CN([C@@H](C)CO)C(=O)c2cccc(NC(=O)Nc3ccc(F)cc3)c2O[C@@H]1CN(C)C(=O)Nc1ccc2c(c1)OCO2`, the CPE inhibition is -3.44% (inactive). On to `O=C(Nc1ccccc1F)N[C@@H]1C=C[C@H](CC(=O)N2CCCCC2)O[C@@H]1CO`, for which the CPE inhibition was -0.192% (inactive).

Take `CO[C@H]1CN(C)C(=O)c2cc(NS(=O)(=O)c3ccc(C)cc3)ccc2OC[C@H](C)NC[C@H]1C`: the CPE inhibition was -0.879% (inactive). The same measure for `COc1ccc2c3c([nH]c2c1)[C@H](CO)N(Cc1nccs1)CC31CCN(Cc2ccncc2)CC1`: 6.23% (inactive). On to `COc1cccc(C#Cc2cnc3c(c2)C(=O)N([C@H](C)CO)C[C@@H](C)[C@@H](CN(C)C(=O)C2CCC2)O3)c1`, for which the CPE inhibition was -2.93% (inactive).

On to `C[C@H](CO)N1C[C@H](C)[C@@H](CN(C)S(=O)(=O)c2ccccc2)Oc2ccc(NC(=O)Nc3ccc(F)cc3)cc2CC1=O`, for which the CPE inhibition is 13.5% (inactive). The same measure for `CC(C)NC(=O)N(C)C[C@H]1Oc2ncc(-c3cccc(C#N)c3)cc2C(=O)N([C@@H](C)CO)C[C@H]1C`: 1.79% (inactive); for `CCCN1C[C@@H](C)[C@@H](OC)CN(C)C(=O)c2cc(NC(=O)c3ccccc3)ccc2OC[C@H]1C`: -10.4% (inactive). The same measure for `CCCc1cn(CC[C@@H]2CC[C@@H](NS(=O)(=O)c3ccccc3Cl)[C@@H](CO)O2)nn1`: -1.78% (inactive); for `COc1ccc(CN2C[C@H]3CON(C)[C@H]3C[C@H]2c2ccc(-c3cccc(F)c3)cc2)cc1`: 27.4% (active). `COc1ccc(NC(=O)Nc2ccc3c(c2)C(=O)N([C@@H](C)CO)C[C@H](C)[C@H](CN(C)S(=O)(=O)c2ccccc2)OCCCC[C@@H](C)O3)cc1`: the CPE inhibition is 0.841% (inactive).
